Active and inactive are the calls of the source. How the source made its calls: active means hit-call score of the fitted dose curve at least 0.9, where 1 is the maximum; inactive means score below 0.9.

A short description of this assay: APR_HepG2_MitoticArrest_72hr: Apredica 72-hour HepG2 Assay for Mitotic Arrest (AID 2282918). Particulars: high-content imaging, actives raise or lower the signal. How it is done:
APR_HepG2_72hr is a cell-based, multiplexed-readout assay that uses HepG2, a human liver cell line, with measurements taken at 72 hours after chemical dosing in a 384-well plate.APR_HepG2_MitoticArrest_72hr is one of 10 assay component(s) measured or calculated from the APR_HepG2_72hr assay. It is designed to make measurements of cell phenotype, a form of morphology reporter, as detected with fluorescence intensity signals by HCS Fluorescent Imaging technology.Data from the assay component APR_HepG2_MitoticArrest_72hr was analyzed into 1 assay endpoint. This assay endpoint, APR_HepG2_MitoticArrest_72hr, was analyzed with bidirectional fitting relative to DMSO as the negative control and baseline of activity. Using a type of morphology reporter, measures of protein for gain or loss-of-signal activity can be used to understand the signaling at the pathway-level as they relate to the gene . Furthermore, this assay endpoint can be referred to as a primary readout, because this assay has produced multiple assay endpoints where this one serves a signaling function. To generalize the intended target to other relatable targets, this assay endpoint is annotated to the cell cycle intended target family, where the subfamily is arrest.
Cells were treated with dimethyl sulfoxide (DMSO) as a solvent control at a final concentration of 0.5% v/v or with compounds in DMSO with a resulting final DMSO concentration of 0.5% v/v. Compound treatment was done at concentrations of 0.39, 0.78, 1.56, 3.12, 6.24, 12.5, 25, 50, 100, and 200 uM in duplicate on each plate. Cells were treated with compounds for 1, 24, or 72 hr. Carbonyl […] m-chloro-phenylhydrazone (CCCP) and taxol were used as positive controls for mitochondrial function and cytoskeletal stability, respectively; DMSO served as the negative control for this experiment. Cells were fixed by the direct addition of 50 uL formaldehyde in Hank's Balanced Salt Solution (HBSS) to a final concentration of 3.7%. After incubation in the fixation medium for 30 min at room temperature (293-298 K), cells were rinsed twice with HBSS and treated with cell permeabilization buffer (16 uL of 0.5% Triton X-100) for 10 min at room temperature (293-298 K) before labeling. For mitochondrial membrane potential and mitochondrial measurements, pre-fixed cells were incubated with 50 uL of MitoTracker Red CMXRos (Invitrogen) at a concentration of 250 nM for 30 min before fixation. In the remaining cases, post-fixed cells were labeled by incubation with a multiplexed mixture of primary antibodies in HBSS for 60 min at room temperature (293-298 K) to detect immunoreactivity of c-Jun (1:500), phospho-histone H3 (1:100), phospho-histone H2A.x (1:200), p53 (1:400), alpha-tubulin (1:200) and Hoechst 33342 (2 ug/mL). Cells were labeled for multiplexed imaging on two separate plates: a) Hoechst 33342, MitoTracker Red, phospho-histone H3, and alpha-tubulin, and b) Hoechst 33342, phospho-histone H2A.x, and c-Jun. A final rinse with HBSS (50 uL) was performed before analysis. The primary and secondary antibodies for the proteins were phospho-histone H3 (rabbit anti-phospho-histone H3 and FITC-donkey anti-rabbit IgG), phospho-histone H2A.x (mouse anti-phospho-histone H2A.x and FITC-donkey anti-mouse IgG), c-Jun (rabbit anti-phospho-c-Jun and Cy3-donkey anti-rabbit IgG), p53 (sheep anti-p53 and Cy5-donkey anti-sheep IgG), alpha-tubulin (mouse anti-alpha-tubulin and Cy5-donkey anti-mouse IgG). These antibodies are available as the CellCiphr HepG2 assay kit (Millipore).Digital images of each well were captured using a Cellomics ArrayScan VTI (Thermo Scientific Cellomics) (0.8 NA objective, 0.63x optical coupler, and XF-93 filter set) at 20x magnification. The images were acquired using the autofocus feature of the ArrayScan instrument, which entails the following steps. First, the camera focuses on channel 1 (Hoechst 33342), where nuclei are identified. Second, a Z offset of 1 um is used for capturing mitochondria (MitoTracker Red). […]
What is called AC50 is the concentration giving half of the maximal activity seen. As to `Nc1nc(=S)c2[nH]cnc2[nH]1`, the AC50 was 21 µM (active).

Regarding `C#CC(O)C(CC)CCCC` (stereo not given), the call was inactive. Same read-out and setting: next, `CC(=O)CC(c1ccccc1)c1c(O)c2ccccc2oc1=O` (stereo not given): “inactive”.

Take `O=C1OC(c2ccc(O)cc2)(c2ccc(O)cc2)c2ccccc21`: the AC50 was 50.9 µM (active). `CC(C)COC(=O)CCCCC(=O)OCC(C)C`: the call was inactive. The same measure, in the same setting: next, `NC=O`: “inactive”; `NC1CCCCC1`: “inactive”. Still for that read-out and setting: next, `CSc1ccc(Oc2ccc(S(N)(=O)=O)cc2CN(C)C)cc1C`: “inactive”.

Turning to `CCc1nc(N)nc(N)c1-c1ccc(Cl)cc1`, the AC50 was 110 µM (active). `Oc1ccc(O)cc1`: the outcome was inactive. On the same count and under the same terms, next, `CC(COCC(C)OC(=O)c1ccccc1)OC(=O)c1ccccc1` (stereo not given): “inactive”.

On to `CCCC[C@H]1CN(CC2CCOCC2)C(=O)OC12CCN(C1(C)CCN(C(=O)c3c(C)ncnc3C)CC1)CC2`, for which the compound was called inactive.

In the case of `CCCCC(CC)CO` (stereo not given), the compound was classed as inactive. For `CC1=C(C)S(=O)(=O)CCS1(=O)=O`, the AC50 was 33.1 µM (active).

As to `Cc1ccc(-c2cc(C(F)(F)F)nn2-c2ccc(S(N)(=O)=O)cc2)cc1`, the result was inactive. Still for that read-out and setting: next, `CC(C)(O)c1ccc(CNC(=O)c2cccnc2Oc2ccc(F)cc2)cc1`: “inactive”; `CCCCCCC(C=O)=Cc1ccccc1`: “inactive”. On the same count and under the same terms, next, `C/C=C/c1ccc(OC)cc1`: “inactive”; `CO[C@@H]1COCC[C@@H]1N[C@@H]1CC[C@@](C(=O)N2CCc3ncc(C(F)(F)F)cc3C2)(C(C)C)C1`: “inactive”. Still for that read-out and setting: next, `CCCCCCCC(=O)OC`: “inactive”. For `CCCCc1nc2cccnc2n1Cc1ccc(-c2ccccc2-c2nnn[nH]2)cc1`, the AC50 was 67.1 µM (active). In the case of `C=CCc1ccc(OC)c(OC)c1`, the compound was classed as inactive.

In the case of `CC(=O)OCC(COC(C)=O)OC(C)=O`, the outcome was inactive. The same measure, in the same setting: next, `O=C(NS(=O)(=O)/C=C/c1cccs1)c1ccc(F)cc1Br`: “inactive”. Regarding `O=C(O)c1cccnc1`, the AC50 was 116 µM (active). Same read-out and setting: next, `CCCCCCCCCC[N+](C)(C)[O-]`: 75 µM (active); `Cc1c(C)c2c(c(C)c1O)CCC(C)(COc1ccc(CC3SC(=O)NC3=O)cc1)O2` (stereo not given): 54.3 µM (active). Same read-out and setting: next, `CC(=O)O`: 92.8 µM (active). Consider `c1ccc2occc2c1`, for which the compound was called inactive.

For `CCN(CC)CCOc1ccc(C(=C(Cl)c2ccccc2)c2ccccc2)cc1`, the AC50 is 11.4 µM (active). With `CS(=O)(=O)c1ccc([C@@H](C[C@H]2CCC(=O)C2)C(=O)Nc2cnccn2)cc1Cl`, the call was inactive.

For the compound `CCC(C)N(C)C(=O)c1cc2ccccc2c(-c2ccccc2Cl)n1` (stereo not given), the AC50 was 65.8 µM (active).

Turning to `CCCCC(CC)COC(=O)CCCCCCCC(=O)OCC(CC)CCCC` (stereo not given), the compound was called inactive. Regarding `O=C1c2c(O)cccc2Cc2cccc(O)c21`, the outcome was inactive.

As for `O=C1NC(=O)C(c2ccccc2)(c2ccccc2)N1`, the outcome was inactive. Still for that read-out and setting: next, `CC(=O)OC1CC(C)OC(C)O1` (stereo not given): “inactive”. In the case of `C/C=C/C=C/C(=O)O`, the AC50 is 98.2 µM (active).

On to `CCCCCCCCCCCCCCCCO`, for which the compound was called inactive. Same read-out and setting: next, `COC(=O)CCC(=O)OC`: “inactive”. In the case of `COc1ccc(C(=O)Nc2nc3ccccc3c(NCc3ccccc3)c2C#N)cc1`, the AC50 was 108 µM (active).

The values are drawn from PubChem BioAssay (EPA / NIEHS).
